Each structure is given as a SMILES string. The whole screen tested about 310,000 compounds, of which about 2,200 (0.71%) showed an effect of 50% or more. Effects have a minus sign here. The sample holds strong results, similar compounds and a random draw of the others, so the mix is not that of the screen.

Chain of human ether-à-go-go-related gene (hERG) potassium channel (Q12809 whole entry, looked up): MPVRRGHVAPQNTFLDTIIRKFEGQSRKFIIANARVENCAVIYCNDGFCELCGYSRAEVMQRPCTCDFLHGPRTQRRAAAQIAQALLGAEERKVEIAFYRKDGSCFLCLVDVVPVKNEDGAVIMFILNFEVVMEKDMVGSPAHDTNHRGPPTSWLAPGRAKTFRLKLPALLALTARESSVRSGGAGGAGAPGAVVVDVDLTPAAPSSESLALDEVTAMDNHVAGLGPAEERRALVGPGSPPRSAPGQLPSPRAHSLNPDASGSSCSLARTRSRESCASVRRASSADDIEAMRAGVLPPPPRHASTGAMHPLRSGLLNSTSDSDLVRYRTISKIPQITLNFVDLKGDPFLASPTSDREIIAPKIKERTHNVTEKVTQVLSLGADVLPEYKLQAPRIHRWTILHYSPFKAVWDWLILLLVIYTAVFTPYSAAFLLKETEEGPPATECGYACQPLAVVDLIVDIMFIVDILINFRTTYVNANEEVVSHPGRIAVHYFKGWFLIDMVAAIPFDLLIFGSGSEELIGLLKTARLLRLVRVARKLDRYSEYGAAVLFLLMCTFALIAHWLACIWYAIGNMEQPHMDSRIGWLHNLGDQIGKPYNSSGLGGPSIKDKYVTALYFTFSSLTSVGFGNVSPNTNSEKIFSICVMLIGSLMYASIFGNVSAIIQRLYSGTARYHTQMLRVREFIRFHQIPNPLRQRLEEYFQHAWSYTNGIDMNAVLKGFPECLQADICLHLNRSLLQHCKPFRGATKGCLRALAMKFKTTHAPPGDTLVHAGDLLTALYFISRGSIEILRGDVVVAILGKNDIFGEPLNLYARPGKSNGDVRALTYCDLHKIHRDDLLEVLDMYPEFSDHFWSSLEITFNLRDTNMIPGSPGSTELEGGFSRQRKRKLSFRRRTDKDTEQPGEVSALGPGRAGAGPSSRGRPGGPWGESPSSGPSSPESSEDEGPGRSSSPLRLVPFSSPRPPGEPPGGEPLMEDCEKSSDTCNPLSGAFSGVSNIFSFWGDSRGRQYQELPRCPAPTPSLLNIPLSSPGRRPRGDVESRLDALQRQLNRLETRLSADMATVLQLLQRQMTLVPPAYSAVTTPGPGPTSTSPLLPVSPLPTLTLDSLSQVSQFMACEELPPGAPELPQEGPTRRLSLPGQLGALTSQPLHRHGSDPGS

This experiment addresses human ether-à-go-go-related gene (hERG) potassium channel (human, UniProt Q12809). The experiment can be described thus: primary screen, population patch clamp on CHO cells stably expressing hERG; higher = less effect of the substance.
For the compound `Cc1ccc(/C(O)=C2\C(=O)C(=O)N(CCN(C)C)C2c2ccccc2F)cc1` (centres unmarked), the “hERG current change (%, negative = inhibition) at 1uM” value is reported as -6.65%.
Next, `CN1C2CCC1CC(NC(=O)c1ccc([N+](=O)[O-])cc1)C2` (centres unmarked): 12.1%.
Under `CN(CC(=O)Nc1ccccc1Br)C(=O)c1sccc1-c1ccccc1` stands -0.469%; under `O=C(C1CCC(CNS(=O)(=O)c2cccc3cccnc23)CC1)N1CCc2ccccc21` (centres unmarked), 1.06%; under `COc1ccc(CN2CCN(CCCc3ccccc3)C(CCO)C2)c(OC)c1` (centres unmarked), -39.7%.
Under `O=C(COc1ccccc1Cl)N1CCN(c2ccc([N+](=O)[O-])c(N3CCCCC3)c2)CC1` stands 0.717%; under `O=C(N/N=C/c1cn(-c2ccccc2)nc1-c1cccnc1)c1cccnc1`, -26.3%.
Regarding `CCOc1ccc(CN2CCN(Cc3ccsc3)C(CCO)C2)cc1CO` (centres unmarked), the “hERG current change (%, negative = inhibition) at 1uM” value came out at -17.3%.
`COc1ccc(OCC(=O)NNC(=O)C(=O)Nc2cc(OC)ccc2OC)cc1`: the “hERG current change (%, negative = inhibition) at 1uM” value worked out at 13.5%.
Under `COc1cc(CN2CCN(c3ccccc3F)CC2)cc(OC)c1O` stands 2.78%.
As to `CCOC(=O)c1c(NC(=O)Cc2ccccc2)sc2c1CCN(CC)C2.Cl`, the “hERG current change (%, negative = inhibition) at 1uM” value came out at -18.3%.
Next, `O=C(Nc1ccccc1)N1CCN(c2ncccn2)CC1`: 6.7%; `CCCCn1c(N)c(N(CCOC)C(=O)c2ccc(-c3cccc(C(F)(F)F)c3)o2)c(=O)[nH]c1=O`: 10.2%.
Under `Cc1ccc([N+](=O)[O-])cc1NC(=O)c1ccccc1` stands 0.0028%; under `Cc1ccc(CN2CCN(Cc3cccn3-c3ccccn3)CC2CCO)cc1` (centres unmarked), -82.4%; under `CCn1cc(/C=C/C(=O)Nc2c(C)nn(Cc3ccccc3)c2C)cn1`, 6.45%.
Next, `O=[N+]([O-])c1ccc(-c2ccc(S(=O)(=O)NCCN3CCCC3)cc2)cc1`: -77.3%; `COCCCNC(=O)C(=O)Nc1cc2c3c(c1)CCN3C(=O)CC2`: 21.5%; `COc1ccc(C=O)cc1Cn1ccnc1C.Cl`: 15.4%.
Consider `Cc1ccc2c(CN3CC(C)CC(C)C3)cc(=O)oc2c1C` (centres unmarked), for which the “hERG current change (%, negative = inhibition) at 1uM” value is on record as 9.29%.
Turning to `CCOC(=O)C1CCCN(C/C=C/c2ccccc2[N+](=O)[O-])C1` (centres unmarked), the “hERG current change (%, negative = inhibition) at 1uM” value was -42.6%.
Regarding `O=C(CN(C(=O)C1COc2ccccc2O1)c1ccccc1)NCC1CCCO1` (centres unmarked), the “hERG current change (%, negative = inhibition) at 1uM” value is reported as -9.34%.
For the compound `CCOc1ccc(C(=O)N2CCN(CCc3ccccc3)CC2)cc1OCC`, the “hERG current change (%, negative = inhibition) at 1uM” value is -77.5%.
`COc1ccc(CCC(=O)Nc2nc3ccccc3[nH]2)cc1OC`: the “hERG current change (%, negative = inhibition) at 1uM” value is reported as -51.1%.
Under `Cc1cccc(C)c1NC(=O)CSc1nc2[nH]c(=O)cc(O)c2s1` stands 4.15%; under `COc1cccc(OC)c1NC(=O)C1CCCN1C(=O)NCc1ccccc1` (centres unmarked), 3.69%; under `COc1ccc(OCC(=O)Nc2ccc3c(c2)nc(CCN2CCC(C)CC2)n3C)cc1`, -46.3%.
Under `CCn1cc(C(=O)NCCCN2CC(C)CC(C)C2)c(=O)c2cc(S(=O)(=O)N(C)C3CCCCC3)ccc21` (centres unmarked) stands -91.4%.
Next, `Cc1ccc(N2CCN(c3ncccc3[N+](=O)[O-])CC2)c(C)c1`: 17.2%; `Br.COc1ccc(C(=O)CN2CCCCC2)cc1`: 13.9%; `COc1ccc(C)cc1C1=Nc2ccccc2C1(C)C`: 13.4%.
Turning to `CNC(=O)c1[nH]cnc1C(=O)N[C@@H](CCCCNC(=O)OC(C)(C)C)C(=O)OC(C)(C)C`, the “hERG current change (%, negative = inhibition) at 1uM” value is on record as 13.6%.
Turning to `NS(=O)(=O)c1ccc(CNC(=O)c2cc(-c3cccnc3)nc3ccccc23)cc1`, the “hERG current change (%, negative = inhibition) at 1uM” value is given as 14.6%.
Next, `CCn1c(NC(=O)C(C)C)c2ccccc2nc1=O`: 2.18%.
Under `Cc1cc2nc3ccc(N(C)C)cc3nc2cc1N` stands 13.3%; under `CC(=O)Nc1ccc(CN2CCC(CO)(CCOc3ccccc3)CC2)cc1`, -43.8%; under `Cc1occc1-c1nnc(SCC(=O)Nc2nccs2)n1Cc1ccco1`, 3.28%.
Next, `CSCCC(=O)N1CCC(n2nccc2NC(=O)CCc2ccccc2)CC1`: 5.02%.
Turning to `CN(C)CCn1cnc2c(c1=N)C(c1ccccc1)c1ccc3ccccc3c1O2` (centres unmarked), the “hERG current change (%, negative = inhibition) at 1uM” value was -78.1%.
Next, `CCCn1cc(CN2CCC(Cc3ccccc3)(C(=O)OCC)CC2)c(C)n1`: -14%; `Cn1c(SCC(=O)Nc2ccc3c(c2)OCCO3)nnc1-c1ccccn1`: 6.5%.
Take `NS(=O)(=O)c1ccc(CCNC(=O)CN2CCN(Cc3cccc4ccccc34)CC2)cc1`: the “hERG current change (%, negative = inhibition) at 1uM” value was 8.33%.
Under `CCOC(=O)c1c(NC(=O)c2ccc(S(=O)(=O)N3CCOCC3)cc2)sc2c1CC(C)(C)NC2(C)C` stands 11.9%.
On to `Cc1cc2nc(C3CCN(CC4COc5ccccc5O4)CC3)[nH]c2cc1C` (centres unmarked), for which the “hERG current change (%, negative = inhibition) at 1uM” value was -65.6%.
As for `CCN(CC)CCCNC(=O)CNC(=O)c1nn(-c2ccc(OC)cc2)c(=O)c2ccccc12`, the “hERG current change (%, negative = inhibition) at 1uM” value is listed as 17.5%.
On to `O=C(Nc1ccc(C(F)(F)F)cc1)c1csc(-c2ccncc2)n1`, for which the “hERG current change (%, negative = inhibition) at 1uM” value was -2.94%.
With `N=c1c(C(=O)NCc2ccco2)cc2c(=O)n3ccccc3nc2n1Cc1ccccc1`, the “hERG current change (%, negative = inhibition) at 1uM” value is reported as -81.6%.
Under `CCOC(=O)C1(CCc2ccccc2)CCN(C2CCSCC2)CC1` stands -80.7%; under `CCOC(=O)c1cnc2ccc(OC)cc2c1NCCN1CCOCC1`, -13.3%; under `CCOC(=O)c1cnc(-n2nc(C)cc2C)nc1Nc1ccc(O)cc1`, 14.2%.
Next, `CN(C)C(=O)c1cc(C(=O)c2ccc(F)cc2C(F)(F)F)c[nH]1`: 14.3%; `COc1ccc(/C=N/NC(=O)c2ccoc2C)cc1CN1CCN(c2ccc(F)cc2)CC1`: -19.3%.
Next, `CC(=O)NS(=O)(=O)c1ccc(NC(=O)C2C3C=CC(C3)C2C(=O)O)cc1` (centres unmarked): 7.33%; `Cc1cc(N2CCN(C/C=C/c3ccccc3)CC2)n2ncnc2n1`: -52.2%; `COc1ccc(COC(=O)C2=C(C)NC(=O)NC2c2ccc(OC)c(OC)c2)cc1` (centres unmarked): 12.4%.
For the compound `COc1ccc(CN2CCN(Cc3ccccc3)CC2)c(OC)c1`, the “hERG current change (%, negative = inhibition) at 1uM” value is -43.8%.
As for `CCCC[C@@H]1C[C@H]1[C@@H](NC(=O)c1ccco1)c1ccc(Cl)cc1`, the “hERG current change (%, negative = inhibition) at 1uM” value is given as 6.22%.
Next, `O=C(CCc1ccccc1)Nc1ccnn1C1CCN(C/C=C/c2ccccc2)CC1`: -24.2%; `COC(=O)c1ccc(SCc2cnc(Cl)s2)cc1`: 7.26%.
Next, `CCOc1ccc(C(=O)N2CCN(C(=O)c3ccco3)CC2)cc1OCC`: 10.8%; `Cc1nnsc1C(=O)Nc1ccc(S(=O)(=O)N2CCCCC2C)cc1` (centres unmarked): 12.5%.
`COc1ccc2[nH]c3c(NCCN(C(C)C)C(C)C)ncnc3c2c1`: the “hERG current change (%, negative = inhibition) at 1uM” value was -71.9%.
Under `CCOC(=O)C1(CCOc2ccccc2)CCN(Cc2cccn2-c2ncccn2)CC1` stands -81.6%.
Next, `Cc1cc2cc3c(cc2nc1SCC(=O)N1c2ccccc2CC1C)OCO3` (centres unmarked): 5.76%; `COc1ccc(NC(=S)N2CCC(c3nc4ccc(Cl)cc4[nH]3)CC2)c(OC)c1`: 1.15%; `O=C(c1ccc(=O)[nH]c1)N1CCN(S(=O)(=O)c2ccc3ccccc3c2)CC1`: 6.52%.
Next, `Oc1ccc(/C=N/N2CCCCC2)cc1O`: 14.2%; `COc1ccc(C(=O)CN2CCN(S(=O)(=O)c3cccc([N+](=O)[O-])c3)CC2)cc1`: -64.3%.
Take `COc1cccc(CNS(=O)(=O)c2c(C(=O)N3CCCCCC3)c(C)n(C)c2C)c1`: the “hERG current change (%, negative = inhibition) at 1uM” value was 7.52%.
Next, `COc1cc(C(CCN2CCCC2)c2c(OC)cc(OC)c3c(C)cc(=O)oc23)cc(OC)c1OC` (centres unmarked): -69%; `COc1ccc(CCN(C)CC(O)c2ccccc2)cc1OC.O=C(O)C(=O)O` (centres unmarked): 1.76%.
Next, `O=C(c1cc(-c2ccccc2)on1)N1CCCc2ccccc21`: 8.2%.
As to `CCn1c(N)[n+](CC(=O)Nc2ccc(SC(F)F)cc2)c2ccccc21.[Cl-]`, the “hERG current change (%, negative = inhibition) at 1uM” value was -63.1%.
On to `COc1ccc(-c2[nH]ncc2CN2CCC(c3ccncc3)CC2)cc1F`, for which the “hERG current change (%, negative = inhibition) at 1uM” value is -51.4%.
For `Cc1cccc2cc(C#N)c(NCCCn3ccnc3)nc12`, the “hERG current change (%, negative = inhibition) at 1uM” value turned out to be -11.1%.
In the case of `O=C(NCC(=O)N1CCN(c2ccccc2)CC1)c1ccc(Br)o1`, the “hERG current change (%, negative = inhibition) at 1uM” value is reported as -7.83%.
Next, `CCC(C)Nc1nc(-c2ccccn2)nc2ccccc12` (centres unmarked): -11.6%.
Under `CN(CC(=O)Nc1ccccc1Cl)C(=O)COC(=O)c1nc(Cl)c(Cl)c(Cl)c1Cl` stands 9.88%.
For the compound `COc1ccccc1CN1CCC(n2nccc2NC(=O)CCCc2ccccc2)CC1`, the “hERG current change (%, negative = inhibition) at 1uM” value turned out to be -42.7%.
Next, `Cl.OC(COC(c1ccc(Cl)cc1)c1ccc(Cl)cc1)CN1CCc2ccccc2C1` (centres unmarked): -6.99%; `CC1CC(C)CN(C(=O)c2ccc(C(=O)c3ccccc3)cc2)C1` (centres unmarked): -1.23%; `COc1cc(/C=C/C2=CC(C)(C)NC(=S)N2)cc(OC)c1OC`: 8.95%.
For `c1ccc2c(c1)nc(NCc1ccc3c(c1)OCO3)n2CCN1CCOCC1`, the “hERG current change (%, negative = inhibition) at 1uM” value was determined as -40.7%.
